In paper PMC7862700, “An all-to-all approach to the identification of sequence-specific readers for epigenetic DNA modifications on cytosine” one finds binding signal data, which are given here for one sequence.

Assay in all cases: DAPPL (digital affinity profiling via proximity ligation, sequencing); 10 mM Tris-HCl pH 7.5, 50 mM NaCl, 1 mM DTT, 4% glycerol, room temperature, 30 min; GST-TFs on glutathione beads, 16-mer random dsDNA library, 0.1% formaldehyde crosslink after washing; high values mean tight binding
Common to all, as to settings: protein: recombinant; tags: N-terminal GST; dsDNA, one strand shown

For assay [1], the target named is T1, ERG (Homo sapiens, UniProt P11308 1-479).
T1 sequence: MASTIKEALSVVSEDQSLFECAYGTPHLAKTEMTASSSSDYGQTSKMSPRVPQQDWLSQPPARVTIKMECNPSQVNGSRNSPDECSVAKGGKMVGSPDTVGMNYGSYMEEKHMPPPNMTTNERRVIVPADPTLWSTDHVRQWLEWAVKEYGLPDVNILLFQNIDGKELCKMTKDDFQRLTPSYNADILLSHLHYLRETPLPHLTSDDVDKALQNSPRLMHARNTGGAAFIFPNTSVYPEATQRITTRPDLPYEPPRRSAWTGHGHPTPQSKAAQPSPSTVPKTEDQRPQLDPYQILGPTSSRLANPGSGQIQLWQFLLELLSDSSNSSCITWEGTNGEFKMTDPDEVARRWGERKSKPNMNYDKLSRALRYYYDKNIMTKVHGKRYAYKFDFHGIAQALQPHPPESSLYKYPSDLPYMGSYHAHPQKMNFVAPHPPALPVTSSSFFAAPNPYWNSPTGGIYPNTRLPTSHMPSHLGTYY
The essentials: (§1)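 A tag-only sample was pooled with DNA-barcoded human transcription factors that had been expressed in yeast as GST fusions and captured on glutathione beads. The pools were incubated for 30 min at room temperature with 200 nmole of a random double-stranded 16-mer DNA library in Tris/NaCl/DTT/glycerol buffer, then washed, crosslinked with 0.1% formaldehyde, proximity-ligated (BsaI/T4 ligase, 1 h, 37 °C), PCR-amplified and sequenced on an Illumina NextSeq500. Binding signal is each hexamer's read frequency for a factor divided by its frequency for the tag-only sample.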

Assay [2] addresses ELF1 (Homo sapiens, UniProt P32519 1-619). Put shortly: as §1
Assay [3] has as its target T2, EHF (Homo sapiens, UniProt Q9NZC4 1-300).
T2 sequence: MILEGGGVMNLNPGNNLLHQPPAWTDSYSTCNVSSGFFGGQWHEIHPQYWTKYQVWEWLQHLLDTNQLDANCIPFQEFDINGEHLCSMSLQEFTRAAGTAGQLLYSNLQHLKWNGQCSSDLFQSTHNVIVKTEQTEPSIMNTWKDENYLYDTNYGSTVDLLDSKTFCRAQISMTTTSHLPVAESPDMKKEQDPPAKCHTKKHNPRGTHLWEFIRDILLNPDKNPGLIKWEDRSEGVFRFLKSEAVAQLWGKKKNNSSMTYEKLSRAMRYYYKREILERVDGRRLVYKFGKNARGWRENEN
The essentials:
as §1

The target of assay [4] is SPIB (Homo sapiens, UniProt Q01892 1-262). The essentials:
as §1

Assay [5] addresses ETV5 (Homo sapiens, UniProt P41161 1-510). Put shortly: as §1
Assay [6] deals with T3, SPIC (Homo sapiens, UniProt Q8N5J4 1-248).
T3 sequence: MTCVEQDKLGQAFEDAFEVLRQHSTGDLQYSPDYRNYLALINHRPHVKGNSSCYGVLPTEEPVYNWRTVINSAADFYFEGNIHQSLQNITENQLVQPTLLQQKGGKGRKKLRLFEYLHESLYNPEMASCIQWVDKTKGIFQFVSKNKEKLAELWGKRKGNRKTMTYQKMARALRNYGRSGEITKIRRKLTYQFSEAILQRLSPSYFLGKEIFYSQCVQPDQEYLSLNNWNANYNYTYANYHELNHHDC
Put shortly: as §1

Assay [7] concerns the target ELF4 (Homo sapiens, UniProt Q99607 1-663). The essentials: as §1
Assay [8] addresses ETV1 (Homo sapiens, UniProt P50549 1-477). The essentials: as §1
Assay [9] has as its target T4, ETS2 (Homo sapiens, UniProt P15036 1-469).
T4 sequence: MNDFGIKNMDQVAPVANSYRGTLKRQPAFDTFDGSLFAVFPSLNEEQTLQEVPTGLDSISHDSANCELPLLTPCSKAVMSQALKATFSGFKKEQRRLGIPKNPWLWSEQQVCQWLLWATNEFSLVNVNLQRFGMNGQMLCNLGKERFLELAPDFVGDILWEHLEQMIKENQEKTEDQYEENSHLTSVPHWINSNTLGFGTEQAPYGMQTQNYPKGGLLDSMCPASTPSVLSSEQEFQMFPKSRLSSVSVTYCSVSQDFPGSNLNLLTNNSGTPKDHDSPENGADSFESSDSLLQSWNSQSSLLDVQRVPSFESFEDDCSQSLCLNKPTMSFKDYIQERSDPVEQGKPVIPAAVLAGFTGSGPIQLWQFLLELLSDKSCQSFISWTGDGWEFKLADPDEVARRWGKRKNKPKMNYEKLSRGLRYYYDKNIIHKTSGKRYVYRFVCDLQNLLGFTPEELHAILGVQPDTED
Put shortly: as §1

Assay [10] has as its target T5, ETV3 (Homo sapiens, UniProt P41162-2 1-143).
T5 sequence: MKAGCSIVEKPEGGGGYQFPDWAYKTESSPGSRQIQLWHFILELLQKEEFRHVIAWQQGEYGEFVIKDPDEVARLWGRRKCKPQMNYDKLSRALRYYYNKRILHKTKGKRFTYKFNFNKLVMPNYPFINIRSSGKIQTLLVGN
Put shortly: as §1

SPIB, sequence (Q01892 whole entry): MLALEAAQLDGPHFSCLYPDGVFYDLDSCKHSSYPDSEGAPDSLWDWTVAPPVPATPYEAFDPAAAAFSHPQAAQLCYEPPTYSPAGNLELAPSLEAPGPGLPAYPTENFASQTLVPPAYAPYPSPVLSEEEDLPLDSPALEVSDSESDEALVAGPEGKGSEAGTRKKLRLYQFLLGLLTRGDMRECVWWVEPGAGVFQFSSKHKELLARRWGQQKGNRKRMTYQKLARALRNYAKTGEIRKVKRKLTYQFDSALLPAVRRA
ELF1, sequence (P32519 whole entry): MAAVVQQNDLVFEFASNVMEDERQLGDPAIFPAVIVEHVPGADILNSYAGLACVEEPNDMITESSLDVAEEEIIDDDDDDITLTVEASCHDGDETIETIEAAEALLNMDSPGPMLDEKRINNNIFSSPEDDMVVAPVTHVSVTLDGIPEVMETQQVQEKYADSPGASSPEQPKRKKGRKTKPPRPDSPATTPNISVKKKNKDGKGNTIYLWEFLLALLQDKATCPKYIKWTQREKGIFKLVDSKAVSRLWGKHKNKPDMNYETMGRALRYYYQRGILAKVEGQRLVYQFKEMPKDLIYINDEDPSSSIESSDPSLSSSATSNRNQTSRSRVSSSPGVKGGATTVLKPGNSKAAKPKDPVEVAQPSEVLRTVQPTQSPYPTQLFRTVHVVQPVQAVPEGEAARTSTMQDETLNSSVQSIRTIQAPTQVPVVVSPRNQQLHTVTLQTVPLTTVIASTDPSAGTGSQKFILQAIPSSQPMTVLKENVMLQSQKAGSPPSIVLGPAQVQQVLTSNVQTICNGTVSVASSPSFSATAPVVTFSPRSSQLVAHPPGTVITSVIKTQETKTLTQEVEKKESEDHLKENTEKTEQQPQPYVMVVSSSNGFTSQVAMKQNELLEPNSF
ETV5, sequence (P41161 whole entry): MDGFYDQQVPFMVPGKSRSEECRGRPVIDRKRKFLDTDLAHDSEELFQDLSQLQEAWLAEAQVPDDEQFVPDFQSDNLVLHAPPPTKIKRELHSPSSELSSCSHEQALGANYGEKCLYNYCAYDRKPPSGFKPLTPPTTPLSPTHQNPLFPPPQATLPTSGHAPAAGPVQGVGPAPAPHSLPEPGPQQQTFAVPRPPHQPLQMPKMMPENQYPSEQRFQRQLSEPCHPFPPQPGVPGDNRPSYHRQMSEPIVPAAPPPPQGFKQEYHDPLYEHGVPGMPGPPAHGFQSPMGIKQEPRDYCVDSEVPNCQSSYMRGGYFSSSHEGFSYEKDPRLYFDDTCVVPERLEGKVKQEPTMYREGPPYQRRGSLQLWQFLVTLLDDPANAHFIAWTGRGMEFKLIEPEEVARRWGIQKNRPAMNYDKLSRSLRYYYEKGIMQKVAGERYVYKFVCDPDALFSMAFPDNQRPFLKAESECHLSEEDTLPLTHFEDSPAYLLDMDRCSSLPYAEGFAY
ELF4, sequence (Q99607 whole entry): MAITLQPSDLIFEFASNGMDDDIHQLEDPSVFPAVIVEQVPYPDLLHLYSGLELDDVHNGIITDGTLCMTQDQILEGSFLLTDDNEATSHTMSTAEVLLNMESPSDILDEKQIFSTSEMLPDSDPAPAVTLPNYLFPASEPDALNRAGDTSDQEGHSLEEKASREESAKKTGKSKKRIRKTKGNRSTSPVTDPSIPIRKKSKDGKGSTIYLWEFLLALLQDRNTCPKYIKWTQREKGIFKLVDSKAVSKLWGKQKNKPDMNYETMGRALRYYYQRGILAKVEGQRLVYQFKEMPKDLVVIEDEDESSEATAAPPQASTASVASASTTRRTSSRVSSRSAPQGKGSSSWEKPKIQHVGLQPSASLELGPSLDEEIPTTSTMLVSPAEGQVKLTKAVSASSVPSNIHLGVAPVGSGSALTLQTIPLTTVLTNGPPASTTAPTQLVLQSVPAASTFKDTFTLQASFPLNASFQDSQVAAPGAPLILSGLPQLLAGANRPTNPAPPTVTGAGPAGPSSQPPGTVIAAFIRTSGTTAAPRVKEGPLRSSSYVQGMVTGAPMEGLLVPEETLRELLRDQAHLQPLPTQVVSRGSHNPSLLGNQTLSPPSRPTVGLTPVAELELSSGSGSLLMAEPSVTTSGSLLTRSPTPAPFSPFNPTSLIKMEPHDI
ETV1, sequence (P50549 whole entry): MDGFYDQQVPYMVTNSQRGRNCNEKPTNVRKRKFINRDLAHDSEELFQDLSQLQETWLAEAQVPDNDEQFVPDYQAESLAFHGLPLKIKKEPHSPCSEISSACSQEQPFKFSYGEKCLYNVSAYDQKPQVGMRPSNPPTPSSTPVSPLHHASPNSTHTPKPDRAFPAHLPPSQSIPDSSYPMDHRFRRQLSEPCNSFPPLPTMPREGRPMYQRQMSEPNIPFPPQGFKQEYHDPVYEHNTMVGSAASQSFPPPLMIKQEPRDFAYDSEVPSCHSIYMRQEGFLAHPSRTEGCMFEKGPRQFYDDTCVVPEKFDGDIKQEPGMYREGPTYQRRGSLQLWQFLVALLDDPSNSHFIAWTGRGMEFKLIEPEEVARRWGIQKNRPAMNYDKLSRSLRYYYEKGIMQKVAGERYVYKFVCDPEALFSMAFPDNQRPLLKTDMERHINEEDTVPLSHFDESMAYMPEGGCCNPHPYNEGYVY

In the case of GAACTG, the binding signal is 1.06 fold enrichment (6-mer frequency, TF over GST control) in [1]; 1.02 fold enrichment (6-mer frequency, TF over GST control) in [2]; 1.01 fold enrichment (6-mer frequency, TF over GST control) in assay [3]; 1.01 fold enrichment (6-mer frequency, TF over GST control) in assay [4]; 1.05 fold enrichment (6-mer frequency, TF over GST control) in assay [5]; 1.26 fold enrichment (6-mer frequency, TF over GST control) in [6]. For the same sequence, the binding signal in [7] is 1.02 fold enrichment (6-mer frequency, TF over GST control); in [8] it was 1.05 fold enrichment (6-mer frequency, TF over GST control); in [9] it was 1.02 fold enrichment (6-mer frequency, TF over GST control); in assay [10] it was 1.09 fold enrichment (6-mer frequency, TF over GST control).
